Pf growth 48h – inhibits P. falciparum growth in the first generation, 48 h | Potency, µM (top dose mostly 28.7 µM), usual class: inhibitors | P. falciparum luciferase growth in erythrocytes, 48 h | 310,000 tested, 5.9% active
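Luciferase-expressing parasites in RBCs, 2% Hct / 0.1% parasitemia final; RPMI 1640 + 0.5% Albumax; 37 C, 5% CO2, one generation; luminescence read-out, lower signal = inhibition.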
Pf growth 96h – P. falciparum growth inhibition at 96 hours; P. falciparum luciferase reporter growth, 96 h; 320,000 tested, 6.9% active; AID 504834; Potency, µM (series often up to 28.7 µM), hits mostly inhibitors
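P. falciparum expressing integrated firefly luciferase, in erythrocytes at 2% hematocrit, 0.05% parasitemia, incubated with compounds 96 h at 37 C, 5% CO2. Growth inhibition read as loss of luminescence; two-generation exposure targets delayed-death apicoplast inhibitors.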
Cycloheximide cs – counter-screen for Shiga toxin inhibitors: cycloheximide protein synthesis inhibition. max response, %. AID 2314. 300,000 tested, 12% active. cell reporter, cycloheximide protein synthesis inhibition counterscreen; in the data active = max response mostly above about 13%, no sharp cut-off; inactive = mostly below about 14%; note: read at 38.3 µM for the half of the compounds with a filed dose
SARS PLpro yeast – blocks SARS-CoV papain-like protease in a yeast assay | S. cerevisiae expressing SARS-CoV PLpro, growth rescue | Potency, µM (titrated, usually from 32.9 µM), hits mostly activators | 330,000 tested, 0.19% active | AID 485353; calls by dose curve; note: nearly all actives have a fitted effect of over 55% in size
Shiga toxin inh – Shiga toxin inhibition. 290,000 tested, 9.2% active. Vero cells, Shiga toxin protein synthesis inhibition reporter. inhibition, % at 38.7 µM. AID 2315; in the data active = inhibition mostly above about 28%, no sharp cut-off; inactive = mostly below about 43%
NS1 function inh – influenza NS1 inhibition; AID 2326; 270,000 tested, 0.4% active; Potency, µM (titrated, usually from 46.1 µM); calls by dose curve; note: actives are rising curves; nearly all actives have a fitted effect of over 50% in size
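Compounds were scored for reversing the slow growth caused by influenza A NS1 in S. cerevisiae, measured by optical density at 600 nm. Assay medium contained 2% galactose at pH 6.0; NS1-free yeast of the same strain were the positive control.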
Large screens that a line does not name were inactive. A selection: hits, their analogues and other compounds. The true share with any hit is near 21%. Unless noted, calls come from the whole dose curve; as a rule, active = well fitted inhibition curve with a large enough effect; inconclusive = small, poorly fitted or top-dose-only effect, or another doubt; inactive = no such curve, though single readings can be large or run the other way.

O=C(CC1N=C2c3ccccc3N=C(SCc3ccc(F)cc3)N2C1=O)NCc1ccco1 (stereo not drawn)	Pf growth 48h 0.74µM, Pf growth 96h 13µM, Cycloheximide cs 33, Shiga toxin inh 30
CNC(=O)/C(C#N)=C/c1c(N(Cc2ccccc2)Cc2ccccc2)nc2c(C)cccn2c1=O	Pf growth 48h 13µM, Pf growth 96h 2.9µM, NS1 function inh inconclusive
COc1cccc(NC(=O)c2nc3ncccn3n2)c1	Pf growth 96h inconclusive, Cycloheximide cs 48, Shiga toxin inh 65 (no result: SARS PLpro yeast)
Cc1cc(Br)cnc1NC(=S)Nc1ccc(F)cc1F	Pf growth 48h inconclusive, Pf growth 96h inconclusive
COc1cc(OC)cc(OCC(O)Cn2cnc(-c3ccccc3)c2)c1 (stereo not drawn)	Pf growth 48h 13µM
COC(=O)c1nnn(-c2nonc2N)c1CSc1nc2ccccc2s1	Cycloheximide cs 21
CN(Cc1ccc(Br)cc1)CC(O)COc1cccc(Br)c1 (stereo not drawn)	none
COc1ccc(C)cc1NC(=O)CSc1ccc(-c2sc(C)nc2C)nn1	Pf growth 48h 12µM
Nn1c(SCc2nc3ccccc3[nH]2)nnc1-c1ccccc1	none
O=C(NC1CCCC1)c1cc2ccccc2o1	Cycloheximide cs 40, Shiga toxin inh 56
COc1ccc(C(C)(C)C)cc1NC(=O)c1cc(S(=O)(=O)N(C)C)ccc1N1CCCC1	Pf growth 48h 13.1µM, Pf growth 96h 9.28µM, NS1 function inh inconclusive
C=CCN1C(=O)C2(OCCO2)c2cc(C)ccc21	none
O=C(CSc1ncn(-c2ccccc2)n1)Nc1nccs1	none (no result: Pf growth 48h)
CCc1cc(C(=O)O)c(NC(=O)/C=C/c2ccc(OC)cc2)s1	Cycloheximide cs 32
NC(=O)C(=O)N/N=C1\CCc2ccccc21	Cycloheximide cs 37, Shiga toxin inh 62 (no result: NS1 function inh)
O=S(=O)(NC1CCCCC1)c1ccc(N2CCOCC2)nc1	Pf growth 48h inconclusive
O=C(c1ccc([N+](=O)[O-])cc1)n1nc(-c2ccccc2)nc1NCc1ccccc1	Cycloheximide cs 47, Shiga toxin inh 69
O=C(N/N=C/c1c[nH]c2ccccc12)c1ccncc1	Pf growth 96h 11.7µM
CCOc1ccc(C(=O)NC(=S)Nc2ccc(NC(=O)c3ccco3)cc2)cc1[N+](=O)[O-]	Cycloheximide cs 15.4
CC(C)(C)c1ccc(S(=O)(=O)N2CCN(CC(=O)NC(=O)NC3CCCCC3)CC2)cc1	Pf growth 96h 2.9µM (no result: Cycloheximide cs, Shiga toxin inh, NS1 function inh)
CCOC(=O)C1(Cc2cccc(F)c2)CCN(CC2CC2)CC1	Pf growth 96h 15µM
O=c1cc(-c2ccccc2Cl)oc2c(Br)ccc(O)c12	Cycloheximide cs 30.8, Shiga toxin inh 78.1
Cn1cc(C=C2C(=O)NC(=O)NC2=O)c2ccccc21	none
O=C(Nc1cc(S(=O)(=O)N2CCOCC2)ccc1N1CCCCC1)c1cc(-c2ccccn2)nc2ccccc12	Pf growth 96h inconclusive (no result: NS1 function inh)
O=C(NC1CCOC1)c1ccc(OC2CCN(CCc3ccccc3)CC2)cc1 (stereo not drawn)	Pf growth 96h 2.3µM
CSc1ccc(CN2CCN(C3CCCC3)C(CCO)C2)cc1 (stereo not drawn)	none
CCCSc1ccc([C@H]2N[C@@](C)(C(=O)OC)[C@H]3C(=O)N(CC)C(=O)[C@@H]23)cc1	none (no result: Pf growth 48h, Pf growth 96h, Cycloheximide cs, Shiga toxin inh, NS1 function inh)
Cc1cccc(OCC(=O)Nc2ccccc2N2CCN(C)CC2)c1	none
Cc1cccnc1NC(=O)CCc1nnc2ccc(N3CCC4(CC3)OCCO4)nn12	none
CCn1nc(C(=O)OCC(=O)Nc2nc(-c3ccc(OC)cc3)cs2)c2ccccc2c1=O	Cycloheximide cs 46, Shiga toxin inh 50
C/C(CC(C)C)=N\NC(=O)Nc1ccccc1	Pf growth 96h inconclusive, Cycloheximide cs 42, Shiga toxin inh 42
COc1ccc(-c2noc(-c3cccs3)n2)cc1OC	Cycloheximide cs 51.8, Shiga toxin inh 69.2
O=c1c2ccccc2nnn1Cc1nnc(-c2ccccc2Br)o1	Cycloheximide cs 44, Shiga toxin inh 128
Cc1cc(Br)ccc1NC(=O)CN(C)C(=O)c1ccc2ccccc2n1	none (no result: Cycloheximide cs, Shiga toxin inh, NS1 function inh)
CCN(CC)C(=O)C1CCCN(c2ncnc3c2cnn3-c2cccc(C)c2)C1 (stereo not drawn)	Pf growth 96h inconclusive, Cycloheximide cs 34, Shiga toxin inh 63 (no result: Pf growth 48h)
O=C(CCN1C(=O)/C(=C/c2ccccc2Cl)SC1=S)NCCCN1CCOCC1	Pf growth 48h inconclusive, Pf growth 96h 13µM
COc1ccc(NC(=O)Nc2cc(C)ccc2F)cc1	Cycloheximide cs 26.2 (no result: Pf growth 48h)
COc1ccc(CCC(=O)OCc2csc(CC(=O)Nc3ccccc3C)n2)cc1	none
CCCCN(Cc1ccccc1)S(=O)(=O)c1cc(Br)cc2c1N(C(C)=O)C(C)C2 (stereo not drawn)	Pf growth 48h 12µM (no result: Pf growth 96h)
Cc1nc2scc(-c3ccccc3)c2c(=O)o1	Pf growth 96h inconclusive
CC(C)Nc1nc(Oc2ccc(=O)n(-c3ccccc3)n2)nc(N(C)C)n1	none
CCCCNC(=S)Nc1ccc(-c2nc3ccc(C)cc3s2)cc1	Cycloheximide cs 65.4, Shiga toxin inh 50.8
CCc1nnc(NC(=O)c2ccc(Cl)c(S(=O)(=O)N3CCc4ccccc43)c2)s1	Pf growth 96h inconclusive (no result: Pf growth 48h)
COc1cc2oc(=O)cc(-c3ccc(-c4cccc(N)c4)cc3)c2c(OC)c1OC	none (no result: Pf growth 48h, Pf growth 96h, SARS PLpro yeast, NS1 function inh)
CC(=O)N1CCc2cc(C(=O)CN3CCN(c4ccccc4F)CC3)ccc21	Cycloheximide cs 21.1, Shiga toxin inh 59.1 (no result: Pf growth 48h)
Cc1ccc(O)c(C(=O)c2cnc3c(c2)CN(CCC(C)C)C(=O)N3)c1	Pf growth 48h 2.9µM, Pf growth 96h 5.2µM
CC[C@@H]1CCCCc2ccccc2[C@H](C(=O)C[C@H](O)CC(C)=O)OC1=O	none (no result: Pf growth 48h, Pf growth 96h, Cycloheximide cs, Shiga toxin inh, NS1 function inh)
CC1C(=O)C(C)(C)C(=O)OC1c1ccc([N+](=O)[O-])cc1 (stereo not drawn)	none
Cc1cc(C)n2nc(SCC(=O)c3ccccc3)nc2n1	Cycloheximide cs 14.4
C=CCn1c(SCc2nc3cc(C(F)(F)F)ccc3c(=O)[nH]2)nc2sc(CC)cc2c1=O	none
O=C(Nc1ncc(Cc2cccc(Cl)c2)s1)c1cccs1	Cycloheximide cs 54, Shiga toxin inh 126
CCc1cccc(NC(=O)[C@@H]2CCCN2C2=NS(=O)(=O)c3ccccc32)c1	none (no result: Cycloheximide cs, Shiga toxin inh, NS1 function inh)
Cc1cc(C)n(S(=O)(=O)c2cccc(Cl)c2Cl)n1	none
CCc1ccc(NC(=O)C2CCC(CNS(=O)(=O)c3ccc4c(c3)CC(C)N4C(C)=O)CC2)cc1 (stereo not drawn)	none (no result: Pf growth 48h, Pf growth 96h, SARS PLpro yeast, NS1 function inh)
CC(c1ccccc1)N1CCN(C(=O)CCl)CC1 (stereo not drawn)	Pf growth 96h inconclusive (no result: NS1 function inh)
CCC1CCCCN1CCCNC(=O)CN1C(=O)COc2ccc(S(=O)(=O)N3CCOCC3)cc21 (stereo not drawn)	Pf growth 96h inconclusive
Cc1cccc(C)c1NC(=O)CN(C)C(=O)c1ccccc1Cc1ccccc1	Pf growth 48h inconclusive, Pf growth 96h inconclusive (no result: Cycloheximide cs, Shiga toxin inh, NS1 function inh)
CC1CCCN(Cc2c(O)ccc3c(=O)c(-c4nc5ccccc5s4)c(N)oc23)C1 (stereo not drawn)	Pf growth 48h 0.0738µM, Pf growth 96h 0.0657µM
O=C(COc1ccccc1)Nc1ccccc1N1CCN(c2ccc(F)cc2)CC1	none
O=C(c1ccc([N+](=O)[O-])cc1)n1nc(-c2ccccc2)nc1NCc1ccc(F)cc1	Cycloheximide cs 17, Shiga toxin inh 37
COc1ccc(C(=O)c2ccsc2N)cc1	Cycloheximide cs 28, Shiga toxin inh 51

Compound activity (PubChem BioAssay)
